Hits are enriched below; roughly 2.6% of the tested compounds scored in any of these assays.
ABCB6 inh 2: inhibitors of human ABC transporter ABCB6. K562-ABCB6 porphyrin accumulation, flow cytometry, 1 h; hits give low values. fluorescence ratio to DMSO, % at 10 µM. 0.19% of 360,000 active;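 active = fluorescence ratio to DMSO below 75%, the collection mean minus 3 SD; inconclusive = too few cells collected in the well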;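 also: signal is porphyrin accumulated inside mitochondria; 100% equals median channel fluorescence of DMSO control wells; lower ratio means ABCB6 inhibition with less porphyrin fluorescence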
MLLE-PAM2 inh: blocks PAM2 peptide binding to the PABP1 MLLE domain; GST-MLLE / FITC-PAM2 fluorescence polarization; AID 588489; P11940; 0.36% of 360,000 active; inhibition, % at 20 µM; in the data active = inhibition above about 35%, passing the limit was not always enough;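 also: plate controls were DMSO wells with GST-MLLE for no effect and wells lacking GST-MLLE protein for full effect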
Target sequence (P11940 whole entry, looked up, the tested form may be a part): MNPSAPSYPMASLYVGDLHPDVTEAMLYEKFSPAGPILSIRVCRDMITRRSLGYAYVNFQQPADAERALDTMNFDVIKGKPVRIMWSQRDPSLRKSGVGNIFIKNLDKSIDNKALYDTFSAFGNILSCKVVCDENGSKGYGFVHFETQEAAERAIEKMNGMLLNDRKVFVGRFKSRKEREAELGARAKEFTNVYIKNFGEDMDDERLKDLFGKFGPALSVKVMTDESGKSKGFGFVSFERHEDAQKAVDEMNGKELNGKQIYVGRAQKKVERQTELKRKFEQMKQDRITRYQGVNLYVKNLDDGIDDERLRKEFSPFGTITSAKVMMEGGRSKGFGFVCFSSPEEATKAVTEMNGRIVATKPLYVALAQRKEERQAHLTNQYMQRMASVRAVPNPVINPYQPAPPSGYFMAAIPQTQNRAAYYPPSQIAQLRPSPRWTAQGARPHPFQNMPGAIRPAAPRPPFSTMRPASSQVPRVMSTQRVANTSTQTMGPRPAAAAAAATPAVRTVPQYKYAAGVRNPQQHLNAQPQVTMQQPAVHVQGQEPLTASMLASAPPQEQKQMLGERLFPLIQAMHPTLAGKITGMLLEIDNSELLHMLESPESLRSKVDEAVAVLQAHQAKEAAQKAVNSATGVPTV
PABP polyA inh: blocks human PABP binding to poly(A) RNA | P11940 | fluorescence polarization | 1% of 290,000 active | calls only at 35 µM;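 also: calls also rest on retests at 20 µM and on dose response follow-up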
AI-2 QS mod: Vibrio harveyi AI-2 quorum sensing modulation; Vibrio harveyi JMH597 AI-2 luminescence/OD600 ratio, 9 h; hits give low values; strain lacks LuxN and CqsS sensors; 0 = neutral-control median; activity change, % at 7.5 µM; 0.4% of 300,000 active; AID 2094; in the data active = activity change below about -75%, passing the limit was not always enough; inconclusive = no clear call, values can overlap the other calls;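 also: luminescence divided by OD600 gain over 9 h not by final OD600 alone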
eIF4H inh: inhibitors of RNA binding by human eIF4H. eIF4H fluorescence polarization binding assay. Q15056. inhibition, % at 35 µM. 0.94% of 290,000 active;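 also: calls also rest on retests at 20 µM and on dose response follow-up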
PHOSPHO1 block: PHOSPHO1 (human) inhibition; recombinant PHOSPHO1, absorbance phosphatase assay; inhibition, % at 13.3 µM; 1.1% of 290,000 active; in the data active = inhibition above about 60%
Active calls of the source: *; i = inactive; ? = inconclusive; . = not tested or not shown; + = active, no number. Unless noted, no rule for the calls is given here.

SMILES	ABCB6 inh 2	MLLE-PAM2 inh	PABP polyA inh	AI-2 QS mod	eIF4H inh	PHOSPHO1 block
O=C(CC1Sc2ccccc2NC1=O)OCC(=O)N1CCc2ccccc21 (stereo not given)	95	-43	i	4	1	62*
CCCCCCCCN1C(=O)[C@H](CC(=O)NCCC(C)C)C[C@@]2(C(=O)OCC)CCCC=C12	96	.	.	.	.	.
CC(=O)c1c(N2CCOCC2)nc(=S)n(-c2ccccc2)c1C	80	45*	i	17	-2	5
Cc1ccc(/C=C/C(=O)Nc2nn[nH]n2)o1	92	36*	i	8	38	-7
Cc1c(-n2c(O)c(C3=c4ccccc4=NC3=O)sc2=O)c(=O)n(-c2ccccc2)n1C	100	47*	i	13	-8	10
Oc1ccc(CN2CCCc3ccccc32)c2cccnc12	111	42*	i	20	17	74*
Cn1cc(SCC(=O)Nc2ccc3c(c2)OCO3)c2ccccc21	95	13	i	25	-16	72*
CC(C)C[C@@H]1CC2=C(C(=O)OC(C)(C)O2)[C@H](c2ccc(Cl)cc2)O1	99	.	.	.	.	.
CCOC(=O)C1(Cc2cccc(Cl)c2)CCCN(C(=O)c2ccc(C)nc2)C1 (stereo not given)	99	19	i	1	-5	63*
Cc1cc(C)n2nc(SCC(=O)c3ccccc3)nc2n1	101	17	i	10	6	-23
O=C(CSc1ccc2c(c1)OCCO2)NCCc1ccc(Cl)cc1Cl	97	40*	i	23	-12	3
CSc1nc(NCCOCCO)c2sc3nc(-c4ccco4)c4c(c3c2n1)CCC4	94	-6	+	-11	94*	44
CC(=O)NC(c1ccc(F)c(F)c1)c1nc(-c2cccs2)cs1 (stereo not given)	96	3	.	.	.	.
Cc1ccc2[nH]c(=O)c(CN(CCc3ccccc3)Cc3nnnn3CC3CCCO3)cc2c1 (stereo not given)	92	14	i	28	1	-1
CC(=O)c1c2c3c(cccc3n(C)c1=O)C(=O)c1ccccc1-2	.	.	?	3	?	-7
COc1ccc(-c2ccc(C(=O)NCc3ccc(N4CCN(C)CC4)cc3)c3occc23)c(C)c1	97	-7	.	.	.	.
O=C1NC(C(=O)O)=CC(c2ccc([N+](=O)[O-])cc2)N1 (stereo not given)	96	16	i	7	-3	4
Cc1cc(C)nc(SCC(=O)Nc2ccc(N3CCOCC3)c(Cl)c2)n1	96	4	i	.	-10	-3
Brc1ccc(-c2csc(/N=C/N3CCCC3)n2)cc1	95	11	+	-4	+	-7
COc1ccc(S(=O)(=O)NCCN2CCOCC2)cc1Br	103	13	i	20	-4	.
CCc1nc2ccc(C(=O)NCCCN3CCCC3=O)cn2c1N(CC)CCOC	100	5	.	.	.	.
Cc1nc(SCC(=O)c2ccc(F)cc2)n[nH]1	98	20	i	7	-5	95*
COc1ccc(CCc2nc(-c3ccc(-n4cccc4)cc3)no2)cc1	96	0	i	32	10	0
O=c1oc2ccc(Cl)cc2nc1/C=C(\O)c1ccco1	95	-78	i	12	3	38
C=CCNc1ncnc2c1ncn2[C@H]1CN(Cc2ccco2)C[C@@H](CO)O1	92	-12	.	.	.	.
SMILES	ABCB6 inh 2	MLLE-PAM2 inh	PABP polyA inh	AI-2 QS mod	eIF4H inh	PHOSPHO1 block
CCOc1ccc(NC(=S)N=Nc2c(O)[nH]c3ccccc23)cc1	96	38*	i	28	9	0
CNC(=O)COc1ncnc2sccc12	100	1	i	.	-12	-7
OC(c1cccc(Cl)c1)c1nc(-c2csc3ccccc23)cs1 (stereo not given)	95	8	.	.	.	.
Cc1cccc2nc(CSc3nc4ccccc4o3)cn12	97	22	i	-93*	-6	0
S=c1[nH]nc(-c2ccco2)n1/N=C/C=C/c1ccco1	109	-8	i	14	92	69*
CC(NNC(=S)N1CCCCCC1)c1ccc2ccccc2n1 (stereo not given)	98	-33	.	.	.	.
Cc1ccc(C)c(S(=O)(=O)Nc2ccc(O)c(Sc3ncn[nH]3)c2)c1	96	18	+	15	79*	22
CC(/C=N\NC(=O)CN1CCN(Cc2ccccc2)CC1)=C\c1ccco1	99	11	+	6	?	-15
Cc1cccc(NC(=S)NNC(=O)c2ccccc2OC(F)F)c1	101	24	i	18	8	72*
CC(C)=C[C@H]1C[C@H](C)[C@H]2CC[C@H](C)c3c(O)c(O[C@H]4OC[C@H](O)[C@@H](O)[C@@H]4O)c(C)c1c32	100	-7	.	.	.	.
O=C(CNc1ccc2ccccc2c1)N/N=C/c1ccc(C(=O)O)cc1	116	-10	i	13	10	32
Cc1ccccc1NC(=O)CSc1ccc(-c2ccco2)nn1	81	16	+	26	?	-6
C=CCn1c(C)cc(C(=O)CSc2nc3ccccc3[nH]2)c1C	106	-50	i	-27	13	15
CCN(CCC#N)c1ccc(/C=N/Nc2nc(C)cc(=O)[nH]2)c(C)c1	104	0	+	10	2.2*	-7
CCOc1ccc(CCNS(=O)(=O)c2c(C)nc3sccn3c2=O)cc1OCC	97	7	.	.	.	.
COc1cc(/C=C/C(=O)Nc2nnc(C(C)(C)C)s2)cc(OC)c1OC	92	41*	i	6	-13	24
CN(C)c1ccc2c(=O)c3ccccc3oc2n1	94	6	.	.	.	.
O=S(=O)(c1ccc(N=C2NN=C(c3cc(F)ccc3F)CS2)cc1)N1CCOCC1	103	25	i	.	3	5
COCCn1nnnc1CN(Cc1cc2cc(OC)c(OC)cc2[nH]c1=O)C1CCCC1	110	5	+	9	51*	33
CC1(N2CCCCC2)C(=O)c2ccccc2C1=O	101	10	+	12	+	16
C[C@@H]1CCCCO[C@@H](CN(C)C(=O)CCCN(C)C)[C@@H](C)CN([C@H](C)CO)C(=O)c2cc(NC(=O)CCC(F)(F)F)ccc2O1	98	-4	.	.	.	.
Cc1ccccc1OCC(=O)NNC(=S)NC(=O)c1ccco1	92	22	i	30	21	99*
CCOc1cc(OCC)cc(C(=O)N2CCC[C@H]2C(=O)N2CCC[C@H]2C(=O)NCc2cccc(OC)c2)c1	99	.	.	.	.	.
O=C(NC(=O)c1ccccc1)Nc1ccccn1	97	-5	i	11	-7	68*
Cc1c2ccccc2c(C)c2c1ccc1ccccc12	101	-10	.	.	.	.
